USP1 inh = USP1/UAF1 (human) deubiquitinase inhibition; 0.23% of 390,000 active; Potency, µM (titrated, usually from 57.1 µM), without a hit: top-dose activity change, negative = inhibition, hits mostly inhibitors; recombinant USP1/UAF1, Ub-Rhodamine cleavage fluorescence; note: potency is the fitted concentration of half-maximal effect; % is set by controls: 0 for no effect and ±100 for the full control effect; nearly all actives have a fitted effect of over 60% in size
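1 nM enzyme complex + cpd, 15 min RT; start with Ub-Rho 150nM final; kinetic fluorescence ex 480/em 540, 6 reads q60 s. Buffer 50mM HEPES pH 7.8, 0.5mM EDTA, 0.1 mg/ml BSA, 1mM TCEP, 0.01% Tween-20.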
EPAC2 antagonist = EPAC2 (human) antagonism | Q8WZA2 | EPAC2 GEF exchange of Rap1B-BODIPY-GDP, fluorescence | Potency, µM (top dose mostly 114 µM), inactives show top-dose activity, negative = inhibition, hits mostly inhibitors | 0.18% of 360,000 active | AID 720708; note: potency is the fitted concentration of half-maximal effect; % is set by controls: 0 for no effect and ±100 for the full control effect; nearly all actives have a fitted effect of over 45% in size
VDR inh = inhibitors of human vitamin D receptor. P11473. VDR-SRC2-3 peptide fluorescence polarization, 2 h. Potency, µM, without a hit: max response, negative = inhibition, usual class: inhibitors. 0.93% of 400,000 active. AID 504847; note: potency is the fitted concentration of half-maximal effect; % is set by controls: 0 for no effect and ±100 for the full control effect
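The screen uses fluorescence polarization to detect compounds that interfere with recruitment of the SRC2-3 coactivator peptide to VDR; plates are read after 2 h at room temperature.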
EPAC1 agonist = agonists of human EPAC1; 0.073% of 360,000 active; O95398; EPAC1 agonist qHTS, biochemical assay; response scale: 100% = response to 6.5 mM cAMP; AID 720707; Potency, µM (top dose mostly 154 µM), for inactives: top-dose activation, actives largely listed as activators; note: potency is the fitted concentration of half-maximal effect; nearly all actives have a fitted effect of over 60% in size
Target sequence (O95398 whole entry, looked up): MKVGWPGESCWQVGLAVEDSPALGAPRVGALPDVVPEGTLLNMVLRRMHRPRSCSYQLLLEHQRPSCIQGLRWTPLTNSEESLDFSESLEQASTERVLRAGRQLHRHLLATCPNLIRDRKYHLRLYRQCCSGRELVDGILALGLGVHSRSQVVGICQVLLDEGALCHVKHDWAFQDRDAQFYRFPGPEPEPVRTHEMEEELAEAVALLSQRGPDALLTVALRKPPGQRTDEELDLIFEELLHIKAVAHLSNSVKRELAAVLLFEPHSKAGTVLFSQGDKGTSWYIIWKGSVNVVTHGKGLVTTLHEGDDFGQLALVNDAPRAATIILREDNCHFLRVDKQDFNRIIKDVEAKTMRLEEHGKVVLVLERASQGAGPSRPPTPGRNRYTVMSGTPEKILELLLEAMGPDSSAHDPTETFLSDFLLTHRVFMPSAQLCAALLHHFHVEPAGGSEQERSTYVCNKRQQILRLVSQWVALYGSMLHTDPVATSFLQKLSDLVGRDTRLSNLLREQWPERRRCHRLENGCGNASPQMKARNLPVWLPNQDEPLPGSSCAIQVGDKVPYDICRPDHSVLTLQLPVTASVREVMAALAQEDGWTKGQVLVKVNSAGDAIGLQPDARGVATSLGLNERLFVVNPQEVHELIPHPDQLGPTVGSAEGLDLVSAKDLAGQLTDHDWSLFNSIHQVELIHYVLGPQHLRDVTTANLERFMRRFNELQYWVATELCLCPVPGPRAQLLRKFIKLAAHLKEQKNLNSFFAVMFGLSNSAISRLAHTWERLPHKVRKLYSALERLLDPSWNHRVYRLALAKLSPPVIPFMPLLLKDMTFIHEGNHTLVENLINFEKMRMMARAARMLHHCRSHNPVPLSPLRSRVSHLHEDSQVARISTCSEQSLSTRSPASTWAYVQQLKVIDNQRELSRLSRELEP
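EPAC1 100 nM, Rap1B–BODIPY-GDP 250 nM, unlabeled GDP 50 uM; compound titration; 5 min RT; kinetic read ex480/em540 at 5-min intervals ×30 min; data normalized to 6.5 mM cAMP agonist control.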
EPAC1 antagonist = antagonists of human EPAC1 | EPAC1 GEF assay, Rap1b-BODIPY-GDP exchange fluorescence | Potency, µM (doses to about 115 µM), inactives show top-dose activity change, negative = inhibition, most hits filed as inhibitors | 0.14% of 360,000 active;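 note: potency is the fitted concentration of half-maximal effect; plate controls were vehicle for no effect and positive control for full effect; nearly all actives have a fitted effect of over 50% in size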
EPAC2 agonist = activates human EPAC2 exchange factor; Q8WZA2; EPAC2 activation, biochemical qHTS; response scale: 100% = 6.5 mM cAMP response; Potency, µM (doses to about 154 µM), for inactives: top-dose activation, most hits filed as activators; 0.079% of 360,000 active; note: potency is the fitted concentration of half-maximal effect; nearly all actives have a fitted effect of over 50% in size
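Setup: EPAC2 100 nM, labeled Rap1B complex 250 nM, free GDP 50 uM. Compound titrations pinned in, brief spin, 5 min room temperature incubation. Kinetic fluorescence read over 30 min, normalized to 6.5 mM cAMP.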
USP1 UbRho = validation of human USP1/UAF1 inhibitors; shares compounds with VDR inh; Ub-Rhodamine cleavage, fluorescence kinetic read; Potency, µM (series often up to 114 µM), for inactives: top-dose activity change, negative = inhibition, actives largely listed as inhibitors; 50% of 50 active; AID 540327
VDR inh confirm = confirmation of human vitamin D receptor inhibitors | shares compounds with VDR inh | VDR-coactivator inhibition assay, qHTS confirmation | Potency, µM, most hits filed as inhibitors | 89% of 840 active | AID 602199; note: potency is the fitted concentration of half-maximal effect
VDR FP = blocks human VDR-coactivator binding in fluorescein assay; shares compounds with VDR inh; Potency, µM (series often up to 57.1 µM), for the others: at the top dose activity change, negative = inhibition, most hits filed as inhibitors; AID 602200; 48% of 840 active; VDR-coactivator binding, fluorescein fluorescence polarization; note: potency is the fitted concentration of half-maximal effect
VDR bla reporter = VDR (human) inhibition, cell-based beta-lactamase validation. shares compounds with VDR inh. VDR beta-lactamase reporter cells, FRET ratio; cells co-treated with VDR agonist LG190178. Potency, µM (series often up to 46.1 µM), without a hit: at the top dose activity change, negative = inhibition, usual class: inhibitors. 23% of 840 active. AID 602202; note: potency is the fitted concentration of half-maximal effect; % is set by controls: 0 for no effect and ±100 for the full control effect
VDR viability = cell toxicity, VDR inhibitor hit counter-screen. shares compounds with VDR inh. cytotoxicity counter-screen, cell viability, qHTS. Potency, µM (series often up to 48.3 µM), for inactives: top-dose activity change, negative = cytotoxicity, actives largely listed as cytotoxic. 18% of 840 active. AID 602204;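 note: potency is the fitted concentration of half-maximal effect; plate controls were DMSO for no effect and high-concentration cycloheximide for full effect; nearly all actives have a fitted effect of over 75% in size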
* marks the source's active call; other numbers are inactive results; u = inconclusive; x = no result given; ! = not active in a repeat. Compounds with a hit are over-represented: about 1.2% of the library has one in this group of screens. Calls come from the whole dose curve; as a rule, active = well fitted curve in the direction sought with a large enough effect; inconclusive = small, poorly fitted or top-dose-only effect, or another doubt; inactive = no such curve, though single readings can be large; an effect the other way counts as inactive or inconclusive.

SMILES	USP1 inh	EPAC2 antagonist	VDR inh	EPAC1 agonist	EPAC1 antagonist	EPAC2 agonist	VDR inh confirm	VDR FP	VDR bla reporter	VDR viability	others
O=C(Nc1cc(S(=O)(=O)N2CCOCC2)ccc1N1CCCCC1)c1cc(-c2ccccn2)nc2ccccc12	-10.2%	2.7%	44.7µM*	2.4%	-16.4%	18.2%	23.8*	8.91µM*	21.8%	-2.3%
COc1cc(Nc2ncc3c(n2)CCN(Cc2ccc(OC(C)C)c(OC)c2)C3)cc(OC)c1	-22.5%	x	2.8%	x	x	x	x	x	x	x
COc1ccc(CN(Cc2ccccc2)C(=O)Nc2ccccc2)cc1COc1ccc(NC(C)=O)cc1	x	x	-16.3%	x	x	x	x	x	x	x
CS(=O)(=O)c1nc(-c2ccccc2)cc(C(F)(F)F)n1	-15.7%	-2.4%	u	-22.8%	u	-11.6%	8.91*	4.47µM*	18.4µM*	23.8µM*
CC(C)(C)C(=O)Oc1ccc(S(=O)(=O)Nc2ccccc2C(=O)NCC(=O)O)cc1	x	x	9.0%	x	x	x	x	x	x	x
C=C(C)CSc1nc2sc3c(c2c(=O)n1Cc1ccccc1)CC(C)(CC)OC3 (stereo unspecified)	-6.9%	x	-26.7%	x	x	x	x	x	x	x
O=C(COc1ccccc1/C=C\c1[nH]c(=O)[nH]c(=O)c1[N+](=O)[O-])Nc1ccccc1	-24.8%	-8.6%	20µM*	2.2%	u	2.2%	4.23*	u	0.1%	u
O=C1Nc2ccccc2/C1=C/C(=O)c1cccs1	-21.8%	14.1%	u	-3.9%	7.7%	-7.3%	11.2*	10µM*	u	17.8%
CC(C)C[C@H](NC(=O)[C@H](CC(C)C)NC(=O)[C@@H](Cc1c[nH]c2ccccc12)NC(=O)[C@H](Cc1ccccc1)NC(=O)[C@@H](Cc1c[nH]c2ccccc12)NC(=O)[C@H](CCC(N)=O)NC(=O)[C@H](CCC(N)=O)NC(=O)[C@@H]1CCCN1C(=O)[C@H](CCCCN)NC(=O)[C@@H]1CCCN1C(=O)[C@@H](CCCNC(=N)N)NC(=O)[C@@H]1CCCN1C(=O)CNC(=O)[C@H](CC(C)C)NC(=O)[C@H](CC(C)C)NC(=O)[C@H](Cc1ccc(O)cc1)NC(=O)CNC(=O)[C@H](C)NC(=O)[C@H](CO)NC(=O)[C@H](CC(N)=O)NC(=O)[C@H](CC(C)C)NC(=O)[C@@H](NC(=O)[C@H](Cc1c[nH]c2ccccc12)NC(=O)CN)[C@@H](C)O)C(N)=O	x	x	9.2%	x	x	x	x	x	x	x
CCCOc1ccc(C(=O)CCNC(Cc2c[nH]c3ccccc23)C(=O)O)cc1 (stereo unspecified)	-13.2%	-16.1%	44.7µM*	-5.6%	-4.0%	1.9%	18.9*	u	12.2%	u
Cc1ccc(S(=O)(=O)Oc2ccc(/C=C3\C(=N)N4N=C(S(C)(=O)=O)SC4=NC3=O)cc2)cc1	-25.1%	u	50.1µM*	-8.6%	u	-4.3%	u	3.16µM*	23.8%	u
CCOc1cc(/C=C\c2[nH]c(=O)[nH]c(=O)c2[N+](=O)[O-])ccc1OC(C)CC (stereo unspecified)	-14.1%	-6.1%	11.2µM*	6.6%	-11.2%	8.9%	8.44*	175.0%	u	19.0%
CC(C)N1CCc2c(sc(NC(=O)c3ccc(S(=O)(=O)N(C)C4CCCCC4)cc3)c2C(N)=O)C1	-17.9%	x	1.8%	x	x	x	x	x	x	x
C[C@H](C(=O)O)c1ccc2cc(O)ccc2c1	x	x	0.6%	x	x	x	x	x	x	x
Cc1nc2sccn2c(=O)c1CCN1CCC(=C(c2ccc(F)cc2)c2ccc(F)cc2)CC1	-29.3%	u	79.4µM*!	-11.1%	-4.6%	13.6%	x	x	x	x	USP1 UbRho=u
Cc1nnc(NC(=O)c2c(-c3ccccc3)noc2C)s1	-13.7%	7.1%	19.9%	-6.3%	-2.1%	-0.1%	x	x	x	x
O=C(/C=C/c1ccc(F)cc1)c1ccccc1Br	-20.9%	-0.7%	31.6µM*	7.3%	-19.7%	11.8%	11.9*	u	u	u
COc1ccc(CCNc2ncnc3c2c(-c2ccccc2)cn3-c2ccc(Cl)cc2)cc1OC	4.2%	x	-2.9%	x	x	x	x	x	x	x
Clc1ccc(Cl)c(-c2nn3c(COc4ccccc4)nnc3s2)c1	-15.6%	9.8%	u	-0.4%	7.6%	-18.7%	11.2*	7.08µM*	-14.6%	-27.0%
O=C(Nc1cccc(Cl)c1)N(Cc1nc2ccccc2c(=O)[nH]1)C1CCCC1	-4.2%	-7.5%	-14.5%	16.4%	-5.1%	13.2%	x	x	x	x
CN1C(=O)/C(=C/c2cccc([N+](=O)[O-])c2)C(=O)N1c1ccccc1	-21.7%	9.4%	31.6µM*	1.1%	-25.6%	3.9%	13.4*	u	-7.0%	-3.1%
CN(C)/C=N/NC(=O)c1ccccc1	-11.2%	6.1%	8.7%	-5.9%	-5.0%	7.9%	x	x	x	x
Cc1cccc(CS(=O)(=O)c2ncc(Cl)c(C(=O)Nc3nnc(C(C)C)s3)n2)c1	-20.5%	0.4%	8.91µM*	-15.0%	u	-5.7%	5.97*	3.55µM*	8.2µM*	13µM*
O=c1c(Cl)c(Cl)cnn1Cc1nnc(-c2ccc(Cl)cc2)o1	-15.9%	u	u	-5.1%	-23.7%	-4.9%	u	u	u	u
CCOc1ccc(NC(=O)c2nc(S(=O)(=O)Cc3ccccc3F)ncc2Cl)cc1	3.2%	x	u	x	x	x	x	x	x	x

From PubChem BioAssay
